Test results taken from PubChem BioAssay.
Entries with a potency or affinity are not part of this list. A number with no mark means an inactive call.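 The calls were made as follows: active = a fitted half-maximal concentration no higher than twice the top valid tested dose, with signal falling as cells die; inconclusive = flat curve between -70% and -30%, or poor fit; inactive = the rest, including signal rising instead of falling.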

Assay: viability loss in HeLa cells – cell-based, ATP luminescence, cherry-pick samples, cytotoxicity control, dose response (AID 687004);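 also: 0% = neutral control median and -100% = staurosporine 10 µM control median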
Conditions: ATP luminescence (CellTiter-Glo), 48 h; series mostly up to 26 µM; activity change, negative = cytotoxicity: at the top concentration

Point of comparison: `C[C@H]1CCCCO[C@H](CN(C)C(=O)c2ccncc2)[C@@H](C)CN([C@@H](C)CO)C(=O)c2cc(NC(=O)Cc3ccccc3)ccc2O1`, “activity change, negative = cytotoxicity” value -0.948%. Against it:
- COc1ccc(NC(=O)N(C)C[C@H]2OCCCC[C@H](C)Oc3ccc(NC(=O)C4CCCCC4)cc3C(=O)N([C@@H](C)CO)C[C@@H]2C)cc1 — lower, -1.38%
- C[C@@H]1CN([C@H](C)CO)C(=O)c2cc(NS(=O)(=O)c3ccc(Cl)cc3)ccc2O[C@H]1CN(C)S(=O)(=O)c1ccc(F)cc1 — higher, 9.31%
- COc1ccc(-n2ncc3c(SCC(=O)NNC(C)=O)ncnc32)cc1 — higher, 11.1%
- Cc1noc(C)c1NC(=O)Nc1ccc2c(c1)C(=O)N([C@H](C)CO)C[C@@H](C)[C@H](CN(C)S(C)(=O)=O)OCCCC[C@@H](C)O2 — higher, 16.1%
- C[C@@H]1CCCCO[C@H](CN(C)C(=O)Nc2ccc(F)cc2)[C@H](C)CN([C@@H](C)CO)C(=O)c2cc(NS(=O)(=O)c3ccc(Cl)cc3)ccc2O1 — higher, 31%
- CCS(=O)(=O)N1CCCCN2[C@H](CO)[C@@H](c3ccc(-c4ccc(C#N)cc4)cc3)[C@@H]2C1 — lower, -1.29%
- O=C(CN(c1ccc(F)cc1)S(=O)(=O)c1ccccc1)NC1CCCCCC1 — lower, -7.01%
- CCCCN1CCCCC1C(=O)Nc1c(C)cccc1C (centres undefined) — higher, 52.6%
- CCS(=O)(=O)NCC[C@H]1CC[C@H](NS(=O)(=O)c2cccc(F)c2)[C@H](CO)O1 — lower, -4.05%
- Cc1ccc(S(=O)(=O)N2C[C@@H](O)COC[C@@H]3O[C@H](CC(=O)NCc4ccc5c(c4)OCO5)CC[C@H]32)cc1 — higher, 10.2%
- C[C@@H]1CCCCO[C@H](CN(C)C(=O)c2ccncc2)[C@H](C)CN([C@H](C)CO)C(=O)c2cc(NC(=O)CCC(F)(F)F)ccc2O1 — higher, 11.1%
- C[C@H](CO)N1C[C@H](C)[C@@H](CN(C)S(C)(=O)=O)Oc2cc(C#Cc3ccccc3)ccc2S1(=O)=O — higher, 3.17%
- C[C@H]1CN([C@@H](C)CO)C(=O)c2cc(NC(=O)Nc3cccc4ccccc34)ccc2O[C@@H]1CN(C)C(=O)Nc1ccc(C(F)(F)F)cc1 — higher, 6.06%
- CO[C@H]1CN(C)C(=O)c2cc(NC(=O)c3ccc4c(c3)OCO4)ccc2OC[C@@H](C)N(CC2CC2)C[C@H]1C — higher, 6.08%
- COc1ccc(NC(=O)N(C)C[C@@H]2OCCCC[C@H](C)Oc3ccc(NC(=O)Nc4ccc5c(c4)OCO5)cc3C(=O)N([C@H](C)CO)C[C@@H]2C)cc1 — higher, 9.47%
- Cc1ccc(S(=O)(=O)N(C)C[C@@H]2Oc3ncc(Br)cc3C(=O)N([C@@H](C)CO)C[C@H]2C)cc1 — higher, 14.1%
- O=C(C[C@H]1CC[C@H]2[C@@H](COC[C@@H](O)CN2S(=O)(=O)c2ccc(Oc3ccccc3)cc2)O1)NC1CCC1 — higher, 9.41%
- O=C(C[C@@H]1CC[C@H]2[C@@H](COC[C@H](O)CN2Cc2ccccc2F)O1)NC1CCC1 — lower, -1.76%
- COc1ccc(C2CC(c3cccs3)=NN2C(=O)c2ccc(Br)o2)cc1 (centres undefined) — higher, 8.93%
- COCC#Cc1cnc2c(c1)C(=O)N([C@H](C)CO)C[C@@H](C)[C@@H](CN(C)C(=O)Nc1ccc(OC)cc1)O2 — lower, -6.12%
- COc1ccc(CN(C)C[C@@H]2OCCCC[C@H](C)Oc3ccc(N(C)C)cc3C(=O)N([C@H](C)CO)C[C@@H]2C)cc1 — higher, 9.74%
- COc1cccc(S(=O)(=O)N(C)C[C@H]2OCc3cnnn3CCCC(=O)N([C@H](C)CO)C[C@H]2C)c1 — higher, 20.4%
- O=C(C[C@H]1CC[C@H](NC(=O)Nc2ccc(C(F)(F)F)cc2)[C@H](CO)O1)NCc1cccc(F)c1 — higher, 13.5%

Point of comparison: `CO[C@H]1CN(C)C(=O)c2cc(NC(=O)C3CCOCC3)ccc2OC[C@@H](C)NC[C@H]1C`, “activity change, negative = cytotoxicity” value 11.3% [at 23.5 µM]. Against it:
- C[C@H](CO)N1C[C@H](C)[C@@H](CN(C)S(=O)(=O)c2ccc(Cl)cc2)Oc2c(NS(=O)(=O)c3ccc(F)cc3)cccc2C1=O — lower, 2.3% [at 23.5 µM]
- COc1ccccc1-c1ccc([C@H]2[C@@H](C#N)N(C(=O)C3CC3)[C@@H]2CO)cc1 — lower, 0.138% [at 23.5 µM]
- CNC(=O)C[C@H]1CC[C@H]2[C@H](COc3ccc(NC(=O)c4cc(C)on4)cc3C(=O)N2C)O1 — lower, 1.2% [at 23.5 µM]

For `CCC(C)(C(=O)Nc1cccc(C)c1)N1CCC1=O` (centres undefined), the “activity change, negative = cytotoxicity” value was 10.7% [at 46 µM].
